MITF inhib – inhibitors of MITF, primary screen, MITF inhibitor project, cell-based, luminescence | AID 2240, 2010 | hit rate 0.28% among 37,000 | TRPM1 promoter luciferase, 24 h | inhibition, % (test concentration not listed); in the data active = inhibition above about 85%; inconclusive = no clear call, values can overlap the other calls; inactive = below about 68%;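 note: human melanocyte line stably carrying TRPM1 promoter luciferase reporter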
Hedgehog inh – Hedgehog pathway signaling inhibitors, primary screen, luminescence, Shh-LIGHT2 cells, Gli-luciferase; Shh-LIGHT2 Gli-luciferase reporter, 30 h; inhibition, % (test concentration not listed); hit rate 2.1% among 22,000; AID 2313, 2010;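 active = mean inhibition across valid replicates above about 65%, limit read from the data; inconclusive = mean under the limit, yet half or more replicates past it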;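 note: pathway switched on by Shh-conditioned medium diluted 1 in 25 in low serum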
NOMO-1 viab – NOMO-1 AML cell viability reduction, primary screen, STK33 inhibitor project, CellTiter-Glo luminescence; inhibition, % (test concentration not listed); hit rate 7.5% among 37,000; NOMO-1 AML viability, 72 h; in the data active = inhibition above about 80%; inconclusive = no clear call, values can overlap the other calls
* = called active by the depositor; u = inconclusive; x = no result given. Compounds with a hit are over-represented: about 7.8% of the library has one in this group of screens.

SMILES	MITF inhib	Hedgehog inh	NOMO-1 viab
C[C@@H]1CN([C@H](C)CO)C(=O)Cc2cc(NS(C)(=O)=O)ccc2O[C@H]1CN(C)Cc1ccc(C(=O)Nc2ccccc2N)cc1	-3	x	22
C[C@@H]1CCCCO[C@@H](CN(C)S(=O)(=O)c2ccc(Cl)cc2)[C@@H](C)CN([C@H](C)CO)C(=O)c2cc(NS(=O)(=O)c3ccc(F)cc3)ccc2O1	48	25	103*
C[C@H]1CN([C@@H](C)CO)C(=O)c2cccc(NC(=O)Nc3ccccc3)c2O[C@@H]1CN(C)Cc1ccc(Oc2ccccc2)cc1	14	-10	60
CC12CCC(C(=O)Nc3ccncc3)(c3nc4ccccc4nc31)C2(C)C (stereo unspecified)	-85	x	42
C[C@@H]1CN([C@@H](C)CO)C(=O)Cc2cc(NC(=O)Nc3ccccc3)ccc2O[C@@H]1CN(C)CC1CCCCC1	-3	-9	u
C[C@H](CO)N1C[C@H](C)[C@H](CN(C)S(=O)(=O)c2ccc(Cl)cc2)Oc2ccc(NC(=O)Nc3ccccc3)cc2CC1=O	20	34	111*
CCOc1ccc(NC(=O)CCNC(=O)c2cn(-c3cccc(OC)c3)c(=O)c3ccccc23)cc1	-21	25	8
Cc1cccc(NC(=O)CSc2nc3sc(C)c(C)c3c(=O)n2C)c1C	51	x	32
O=C(c1ccccc1)N1CN(C2CCCCC2)Cc2c1sc1c2CCCC1	9	-34	116*
COc1ccc(OC)c(-n2c(=S)[nH]c3cc(C(=O)N4CCC(C(N)=O)CC4)ccc3c2=O)c1	6	-23	6
C[C@@H]1CN([C@@H](C)CO)C(=O)Cc2cc(NS(=O)(=O)c3ccc(F)cc3)ccc2O[C@@H]1CN(C)Cc1ccc(-c2ccccc2)cc1	23	-8	u
C[C@H]1CN([C@@H](C)CO)C(=O)c2cc(NC(=O)Nc3cccc4ccccc34)ccc2O[C@@H]1CN(C)C(=O)Nc1ccc(C(F)(F)F)cc1	32	-45	86*
CCc1cccc(C)c1NC(=O)CSc1nc2sc3c(c2c(=O)n1C)CCC(C)C3 (stereo unspecified)	7	x	95*
COc1cc2ncnc(Nc3cccc(O)c3)c2cc1OC	-2	21	-4
COc1ccc(OC)c(S(=O)(=O)Nc2ccc(C(N)=O)cc2)c1	-10	x	1
Cc1nnc(NCc2ccco2)[nH]c1=O	-2	x	3
C[C@@H]1CN([C@@H](C)CO)C(=O)c2cc(NC(=O)NC3CCCCC3)ccc2O[C@@H]1CN(C)Cc1ccc(Oc2ccccc2)cc1	-27	50	120*
C[C@@H]1CN([C@H](C)CO)C(=O)c2cccc(NC(=O)Nc3ccccc3)c2O[C@H]1CN(C)Cc1ccc(C(F)(F)F)cc1	46	-7	91*
COc1ccc(NC(=O)Nc2cccc3c2O[C@@H](CN(C)S(=O)(=O)c2ccc(F)cc2)[C@H](C)CN([C@@H](C)CO)C3=O)cc1	3	-14	11
O=C(CCN1C(=O)c2cccc3cccc(c23)C1=O)N1CCN(c2ncccn2)CC1	31	x	8
C=CS(=O)(=O)c1ccc(OC)c(N)c1	58	83*	120*
CS(=O)(=O)N(CC(=O)Nc1cccc(C(F)(F)F)c1)c1cc(Cl)c(Cl)cc1Cl	19	x	140*
O=C(CCCN1C(=O)c2ccccc2C1=O)Nc1cccc(Cl)c1Cl	-34	x	-15
CCn1c(SCC(=O)Nc2ccc(C)c(C)c2)nnc1-c1ccncc1	-5	x	-1
C[C@H]1CN([C@@H](C)CO)C(=O)Cc2cc(N(C)C)ccc2O[C@H]1CN(C)Cc1ccc(Oc2ccccc2)cc1	7	-11	52
SMILES	MITF inhib	Hedgehog inh	NOMO-1 viab
O=C(CSc1ncc(-c2ccccc2)nn1)Nc1ccc(I)cc1	22	x	43
COC(=O)c1ccc(C(=O)OC)c(NC(=O)CN2C(=O)c3cccc4cccc2c34)c1	11	x	-15
C[C@H](CO)N1C[C@H](C)[C@H](CN(C)Cc2ccc3c(c2)OCO3)Oc2ccc(NC(=O)Nc3ccc4c(c3)OCO4)cc2CC1=O	-4	-29	40
C[C@]12CC[C@@H]3c4ccc(O)cc4CC[C@H]3[C@@H]1C[C@@H](O)[C@@H]2O	-4	47	-4
Cc1ccc(-c2nc3ccccc3s2)cc1NC(=O)COc1ccccc1C	23	x	30
Cn1c2ccccc2c2c3c(c4c5ccccc5n(CCC#N)c4c21)CNC3=O	12	-101	140*
Cc1ccc(S(=O)(=O)Nc2ccc3c(c2)C(=O)N([C@H](C)CO)C[C@H](C)[C@@H](CN(C)Cc2ccc(C(=O)Nc4ccccc4N)cc2)O3)cc1	-1	x	27
COc1ccc2c(c1)OCC(Cc1ccc(OC)c(OC)c1)C2=O (stereo unspecified)	1	3	-3
COc1ccc(OC)c(NC(=O)CSc2nnc(-c3ccc(Cl)cc3Cl)n2C)c1	29	x	1
CS(=O)c1sc(C(=O)OCc2ccccc2)c2c1C(=O)CC(C)(C)C2 (stereo unspecified)	78	x	116*
C[C@@H]1CN([C@H](C)CO)C(=O)c2cccc(NS(=O)(=O)c3ccc(Cl)cc3)c2O[C@H]1CN(C)Cc1ccc(C(=O)Nc2ccccc2N)cc1	12	x	67
Cc1ccc(S(=O)(=O)Nc2ccc3c(c2)C(=O)N([C@H](C)CO)C[C@H](C)[C@H](CN(C)S(=O)(=O)c2ccccc2)OCCCC[C@@H](C)O3)cc1	26	30	91*
C[C@H](CO)N1C[C@H](C)[C@H](CN(C)Cc2ccc(C(F)(F)F)cc2)Oc2c(NC(=O)Nc3ccccc3)cccc2C1=O	1	-28	48
COc1cc(Br)c(S(=O)(=O)NCCOc2ccc(C(C)(C)C)cc2)cc1OC	42	x	11
C[C@@H]1CN([C@H](C)CO)C(=O)Cc2cc(NS(=O)(=O)c3cccs3)ccc2O[C@@H]1CN(C)Cc1ccc(C(=O)Nc2ccccc2N)cc1	7	x	116*
O=C(c1ccccc1)c1cccc(N=Cc2c(O)[nH]c(=O)[nH]c2=O)c1	0	-40	-15
Cn1cc(C(c2ccc([N+](=O)[O-])o2)c2cn(C)c3ccccc23)c2ccccc21	5	x	45
C[C@H]1CN([C@@H](C)CO)C(=O)c2cccc(NC(=O)c3nc4ccccc4s3)c2O[C@H]1CN(C)Cc1ccccc1	-6	-112	40
CC(=O)O[C@@](C)(C(=O)/C=C/C(C)(C)O)[C@H]1[C@H](O)C[C@@]2(C)[C@@H]3CC=C4[C@@H](C=C(O[C@@H]5O[C@H](CO)[C@@H](O)[C@H](O)[C@H]5O[C@@H]5O[C@@H](C)[C@H](O)[C@@H](O)[C@H]5O)C(=O)C4(C)C)[C@]3(C)C(=O)C[C@]12C	x	-7	x
c1ccc(N=C(Nc2ccccc2)Nc2ccccc2)cc1	-8	-24	89*
C[C@@H]1CN([C@H](C)CO)C(=O)c2cccc(NC(=O)NC3CCCCC3)c2O[C@H]1CN(C)Cc1ccc(C(=O)O)cc1	-1	11	14
COc1ccc(Cl)cc1NC(=O)Cn1cnc2sc3c(c2c1=O)CCC(C)C3 (stereo unspecified)	36	x	34
N=c1ncn(CC(O)CO)c2nc(Br)[nH]c12 (stereo unspecified)	-24	-10	-5
CN1CCc2cc(Cl)c(O)cc2[C@@H](c2ccccc2)C1	-1	17	13
